Experimental data: PubChem BioAssay (NCATS)
Results filed as inconclusive are left out. Active and inactive are the calls of the source. Unless noted, calls follow the shape of the full dose curve.

Assays:
[1] = target: Alpha-galactosidase (Coffea arabica) (UniProt Q42656); assay: Counterscreen for Glucocerebrosidase Inhibitors: qHTS Assay for Coffee Bean alpha-Galactosidase at pH 5.9 (AID 998; active = well fitted curve in the direction sought with a large enough effect; an effect the other way counts as inactive or inconclusive); conditions: coffee bean alpha-galactosidase enzyme assay; series mostly up to 76.9 µM
Sequence of Alpha-galactosidase (Coffea arabica) (Q42656 whole entry, looked up): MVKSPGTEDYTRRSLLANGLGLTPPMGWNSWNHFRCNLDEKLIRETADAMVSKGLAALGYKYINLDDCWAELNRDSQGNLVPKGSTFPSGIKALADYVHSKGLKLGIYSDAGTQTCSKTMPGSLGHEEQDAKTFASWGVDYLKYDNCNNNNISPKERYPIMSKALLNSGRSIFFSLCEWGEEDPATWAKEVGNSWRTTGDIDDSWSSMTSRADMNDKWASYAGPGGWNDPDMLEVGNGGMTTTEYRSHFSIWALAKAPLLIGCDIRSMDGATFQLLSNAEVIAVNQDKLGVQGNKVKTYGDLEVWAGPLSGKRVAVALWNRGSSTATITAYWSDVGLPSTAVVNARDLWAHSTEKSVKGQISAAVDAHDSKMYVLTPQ
How it was run: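 In 50 mM citric acid pH 5.9 with 0.005% Tween-20, coffee bean enzyme hydrolyses 80 uM 4-MU alpha-D-galactopyranoside over 20 min at RT. Activity is normalized to controls; AC50 comes from Hill-modelled concentration-response data.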

[2] = Validation screen for inhibitors of Lassa infection (AID 463096); conditions: Lassa virus infection, cell-based; series mostly up to 46.1 µM
[3] = qHTS for Inhibitors of the Functional Ribonucleoprotein Complex (vRNP) of Lassa (LASV) Arenavirus: LASV Primary Screen - GLuc reporter signal (AID 1347082; calls by dose curve; tested in HEK293 reporter line; also: nearly all actives have a fitted effect of over 60% in size); conditions: LASV minigenome vRNP, Gaussia luciferase reporter; series mostly up to 57.5 µM
[4] = qHTS for Inhibitors of the Functional Ribonucleoprotein Complex (vRNP) of Lassa (LASV) Arenavirus: Viability assay - alamar blue signal for LASV Primary Screen (AID 1347083; calls by dose curve; tested in HEK293 reporter line; also: nearly all actives have a fitted effect of over 80% in size); conditions: cell viability, alamar blue fluorescence (LASV minigenome counter-screen); series mostly up to 57.5 µM
[5] = qHTS for Inhibitors of the Functional Ribonucleoprotein Complex (vRNP) of Lymphocytic Choriomeningitis Arenaviruses (LCMV): Viability assay - alamar blue signal for LCMV Primary Screen (AID 1347085; calls by dose curve; tested in HEK293 reporter line; also: nearly all actives have a fitted effect of over 80% in size); conditions: alamar blue viability counter-screen, LCMV vRNP screen cells; series mostly up to 57.5 µM
[6] = target: Nucleoprotein (Lymphocytic choriomeningitis virus (strain Armstrong)) (UniProt P09992); assay: qHTS for Inhibitors of the Functional Ribonucleoprotein Complex (vRNP) of Lymphocytic Choriomeningitis Arenaviruses (LCMV): LCMV Primary Screen - GLuc reporter signal (AID 1347086); conditions: LCMV minigenome vRNP cell assay, Gaussia luciferase reporter; series mostly up to 57.5 µM; also: nearly all actives have a fitted effect of over 70% in size
Sequence of Nucleoprotein (Lymphocytic choriomeningitis virus (strain Armstrong)) (P09992 whole entry, looked up): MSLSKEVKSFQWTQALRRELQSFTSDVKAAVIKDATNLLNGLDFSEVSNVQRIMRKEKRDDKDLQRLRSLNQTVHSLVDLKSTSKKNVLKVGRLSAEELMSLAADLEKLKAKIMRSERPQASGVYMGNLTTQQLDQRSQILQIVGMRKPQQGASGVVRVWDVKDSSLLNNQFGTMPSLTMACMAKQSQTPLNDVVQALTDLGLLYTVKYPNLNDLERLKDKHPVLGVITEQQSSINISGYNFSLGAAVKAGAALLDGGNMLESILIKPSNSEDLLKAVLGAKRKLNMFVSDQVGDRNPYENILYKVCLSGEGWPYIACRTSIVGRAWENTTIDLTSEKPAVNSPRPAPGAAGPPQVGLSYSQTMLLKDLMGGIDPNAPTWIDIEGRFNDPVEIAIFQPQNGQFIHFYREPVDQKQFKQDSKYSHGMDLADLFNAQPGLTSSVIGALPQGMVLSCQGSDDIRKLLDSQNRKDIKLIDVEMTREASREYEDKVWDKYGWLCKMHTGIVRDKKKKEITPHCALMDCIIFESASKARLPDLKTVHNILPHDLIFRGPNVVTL

[7] = Inducers of the Endoplasmic Reticulum Stress Response (ERSR) in human glioma: Validation (AID 504836; active = well fitted curve in the direction sought with a large enough effect; an effect the other way counts as inactive or inconclusive); conditions: human glioma cells, ER stress response reporter; series mostly up to 38.3 µM
How it was run: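 Stably transfected U87-MG human glioma cells carrying a GRP78-based luminescent sensor were seeded at 1000 cells/well, pin-dosed with compounds and incubated 16 h. Luciferase reagent was then added, and end-point luminescence was read after 10 min at room temperature.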

[8] = target: Alpha-galactosidase (Coffea arabica) (UniProt Q42656); assay: Counterscreen for Glucocerebrosidase Inhibitors: qHTS Assay for Coffee Bean alpha-Galactosidase at pH 4.5 (AID 957; active = well fitted curve in the direction sought with a large enough effect; an effect the other way counts as inactive or inconclusive); conditions: purified coffee bean alpha-galactosidase, fluorogenic substrate; series mostly up to 76.9 µM
How it was run: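 Fluorogenic qHTS at pH 4.5 (citrate buffer with Tween-20): 2 nM enzyme, 80 uM 4-MU-alpha-galactoside substrate, compound titrated 0.7 nM to 77 uM, 20 min room temperature. Glycine/NaOH stop; 4-MU read Ex 365/Em 440; Hill-equation AC50 against no-enzyme and enzyme controls.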

[9] = target: Flap endonuclease 1 (Homo sapiens) (UniProt P39748); assay: qHTS Validation Assay for the Inhibitors of Human Flap endonuclease 1 (FEN1) (AID 488816; active = well fitted curve in the direction sought with a large enough effect; an effect the other way counts as inactive or inconclusive); conditions: FEN1 nuclease activity, fluorogenic DNA substrate; series mostly up to 57.1 µM
Sequence of Flap endonuclease 1 (Homo sapiens) (P39748 whole entry, looked up): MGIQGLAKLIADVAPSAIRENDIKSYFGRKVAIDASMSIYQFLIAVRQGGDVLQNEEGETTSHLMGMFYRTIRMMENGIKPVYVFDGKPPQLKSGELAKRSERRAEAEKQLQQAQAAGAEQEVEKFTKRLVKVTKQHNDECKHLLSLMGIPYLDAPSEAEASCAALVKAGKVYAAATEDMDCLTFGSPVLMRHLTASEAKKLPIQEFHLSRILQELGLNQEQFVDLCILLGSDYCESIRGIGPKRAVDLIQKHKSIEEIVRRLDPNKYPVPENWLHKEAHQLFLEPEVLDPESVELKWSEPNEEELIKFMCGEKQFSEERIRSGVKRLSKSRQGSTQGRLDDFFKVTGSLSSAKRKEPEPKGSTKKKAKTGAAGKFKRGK
How it was run: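 Steps: add FEN1 (10 nM reagent) or buffer only; pin compounds; hold 15 min at room temperature; start with substrate, 50 nM final; read at 0 and 15 min; correct, normalize and fit a four-parameter Hill curve.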

[10] = target: Arylsulfatase A (Homo sapiens) (UniProt P15289); assay: qHTS screen for enhancers of Arylsulfatase A (ASA1): LOPAC Validation Assay (AID 720538; active = well fitted curve in the direction sought with a large enough effect; an effect the other way counts as inactive or inconclusive); conditions: ASA enzyme activity, LOPAC qHTS enhancer assay; series mostly up to 57.5 µM
Sequence of Arylsulfatase A (Homo sapiens) (P15289 whole entry, looked up): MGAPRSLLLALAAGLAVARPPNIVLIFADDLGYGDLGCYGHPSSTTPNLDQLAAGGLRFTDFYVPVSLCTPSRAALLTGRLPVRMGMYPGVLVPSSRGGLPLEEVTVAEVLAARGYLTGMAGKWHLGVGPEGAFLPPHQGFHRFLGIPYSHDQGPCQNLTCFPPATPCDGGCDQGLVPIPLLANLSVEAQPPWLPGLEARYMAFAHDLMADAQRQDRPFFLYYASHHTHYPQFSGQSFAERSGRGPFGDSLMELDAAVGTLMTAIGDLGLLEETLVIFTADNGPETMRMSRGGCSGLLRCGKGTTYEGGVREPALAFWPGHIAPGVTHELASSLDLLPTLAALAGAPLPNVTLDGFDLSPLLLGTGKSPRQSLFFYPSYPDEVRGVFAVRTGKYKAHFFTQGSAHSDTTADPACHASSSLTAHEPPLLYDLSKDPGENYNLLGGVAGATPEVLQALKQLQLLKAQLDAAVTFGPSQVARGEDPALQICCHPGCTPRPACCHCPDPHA
How it was run: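 First, ASA-I179S fibroblasts from an MLD patient adhered for 6 hrs. Next, compounds were added for 48h. Then pNCS substrate (0.5mM final) with lysis buffer reacted 14h at room temperature before NaOH stop and fluorescence measurement.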

Measured: Potency

COc1cc(CC(=O)O)ccc1O
inactive: [1] | [2] | [3] | [4] | [5] | [6]

CN1CCc2ccccc2Cc2[nH]c3ccccc3c2CC1
inactive: [1] | [2] | [3] | [4] | [5] | [6]

Cc1nc(N=Nc2cc(S(=O)(=O)O)c3cc([N+](=O)[O-])cc(S(=O)(=O)O)c3c2)c(COP(=O)(O)O)c(C=O)c1O
not listed: [8] | [9] | [10]
inactive: all other assays above

C[C@@H](NC(=O)/C(C#N)=C/c1ccc(O)c(O)c1)c1ccccc1
not listed: [8] | [9] | [10]
inactive: all other assays above

N#C/C(=C\c1ccc(-c2cc(Cl)ccc2Cl)o1)C(=O)Nc1cccc2ncccc12
inactive: [7] | [3] | [4] | [5] | [6]

CCCCCCCCCCC/C=C\C(C)(C)/C=C\CCCC(=O)O
not listed: [7] | [9] | [10]
inactive: all other assays above

N#C/C(=C\c1ccc(O)c(O)c1)C(=O)NCCCc1ccccc1
not listed: [7] | [9] | [10]
inactive: all other assays above

CN1C2CCCC1CC(NC(=O)c1nn(C)c3ccccc13)C2 (stereo unspecified)
inactive: [7] | [3] | [4] | [5] | [6]

N=C(N)c1ccc(N)cc1
not listed: [8] | [9] | [10]
inactive: all other assays above

CC[C@H](NC(=O)c1c(C)c(-c2ccccc2)nc2ccccc12)c1ccccc1
not listed: [7] | [9] | [10]
inactive: all other assays above

Oc1ccc(Cn2cc[nH]c2=S)cc1
not listed: [7] | [9] | [10]
inactive: all other assays above

O=C(O)CC1CC(c2ccccc2)=NO1 (stereo unspecified)
not listed: [1] | [2] | [8]
inactive: all other assays above

Nc1ccc(-c2nc3ccc(-c4nc5ccc(N)cc5[nH]4)cc3[nH]2)cc1
not listed: [7] | [9] | [10]
inactive: all other assays above

Fc1ccc(CN(C2=NCCN2)c2c(Cl)cccc2Cl)cc1
not listed: [8] | [9] | [10]
inactive: all other assays above

NCCCNCCCCNCCCN
not listed: [7] | [9] | [10]
inactive: all other assays above

CCCCCCCCCCCCCCSCC(=O)O
not listed: [8] | [9] | [10]
inactive: all other assays above

COc1cc2nc(N3CCN(C(=O)OCc4ccccc4)C(C(=O)NC(C)(C)C)C3)nc(N)c2cc1OC (stereo unspecified)
inactive: [7] | [3] | [4] | [5] | [6]

O=c1cc(-c2ccccc2F)[nH]c2cc3c(cc12)OCO3
inactive: [7] | [3] | [4] | [5] | [6]

Cc1nc2sccn2c(=O)c1CCN1CCC(=C(c2ccccc2)c2ccc(F)cc2)CC1
inactive: [7] | [3] | [4] | [5] | [6]

CC(O)C(O)[C@H]1CNc2nc(N)[nH]c(=O)c2N1 (stereo partly specified)
inactive: [7] | [3] | [4] | [5] | [6]

CN(C)CCCO[C@@H]1[C@H]2OC(C)(C)O[C@H]2O[C@@H]1[C@H](O)CO
inactive: [7] | [3] | [4] | [5] | [6]

CCCCCCCCc1ccc(-c2ccc(C(=O)O)cc2)cc1
inactive: [7] | [3] | [4] | [5] | [6]

OC[C@H]1O[C@H](n2cnc3c(N[C@H]4CCC[C@@H]4O)ncnc32)[C@H](O)[C@@H]1O
inactive: [7] | [3] | [4] | [5] | [6]

CN(CC[C@@H](Oc1ccc(C(F)(F)F)cc1)c1ccccc1)CC(=O)O
inactive: [7] | [3] | [4] | [5] | [6]

N[C@H](C(=O)O)[C@H]1C[C@@H]1C(=O)O
inactive: [7] | [3] | [4] | [5] | [6]

C[C@](Cc1ccc(O)c(O)c1)(NN)C(=O)O
inactive: [7] | [3] | [4] | [5] | [6]

NCC(O)C1CCCCCCC1 (stereo unspecified)
inactive: [7] | [3] | [4] | [5] | [6]

Cc1cccc(/C=C/c2ccccc2)n1
inactive: [7] | [3] | [4] | [5] | [6]
